This is an account of results in PubChem BioAssay AID2314 (National Center for Advancing Translational Sciences (NCATS), 2010).

Structures are written as SMILES. Among all 300,000 compounds or so, about 37,000 (12%) were called active. The sample as a whole holds a higher share of actives than the screen did. Values without a mark were called inactive. Rule as the data show it: active = max response mostly above about 13% (no sharp cut-off); inactive = mostly below about 14%.

This assay is described as follows: Cycloheximide Counterscreen for Small Molecule Inhibitors of Shiga Toxin. Also: read at 38.3 µM for the half of the compounds with a filed dose; 0% is about no effect. As to conditions: cell reporter, cycloheximide protein synthesis inhibition counterscreen; stronger effect = higher value. A general note: The purpose of a counterscreen is to sort out artefacts and off-target activity.
`S=c1[nH]nc(-c2ccco2)n1/N=C/c1ccc(Br)s1`: the max response is 1.13%.

As to `O=C1C(=O)N(CCN2CCOCC2)C(c2cccc(Cl)c2)/C1=C(/O)c1ccc2c(c1)OCO2` (stereo not drawn), the max response is 1.71%.

Turning to `CC[n+]1cc(C)ccc1/C=C/c1ccc(N(C)C)cc1`, the max response is 12.8%.

Turning to `CCOC(=O)c1cnc2ccc(F)cc2c1Nc1ccc2c(c1)OCCO2`, the max response was 32.3% (active).

Turning to `CCN1CCN(C(=O)CCN2C(=O)c3ccccc3C2=O)CC1`, the max response is -1.33%.

Take `Cc1cccc(S(=O)(=O)N2CN(CC3CCCO3)c3nc4ccccc4nc32)c1` (stereo not drawn): the max response was 12.8%.

`COc1ccc(NC2=CC(=S)NC(C)(C)C2)cc1`: the max response was -1.18%.

Consider `CCOc1ccccc1/C=N/NC(=O)CNC(=O)COc1ccccc1`, for which the max response is 8.7%.

As to `O=C1CSC(=S)N1c1ccc(Cl)c(Cl)c1`, the max response is 3.61%.

For the compound `O=C(c1ccncc1)N1CCN(c2ccc3ccccc3n2)CC1`, the max response was 8.94%.

For the compound `Cc1ccc(CNC(=O)CSc2nnc3c(n2)[nH]c2ccc(F)cc23)cc1`, the max response is -7.47%.

With `CC1CCN(C(=O)CN(c2ccc(Oc3ccccc3)cc2)S(C)(=O)=O)CC1`, the max response was 0.761%.

In the case of `Cc1ccc(/C=N/NC(=S)NC2CCCCC2)o1`, the max response is 24.4% (active).

As to `CCCCc1ccc(NC(=S)NCCCN2CCOCC2)cc1`, the max response is 12%.

Regarding `CN(CCO)S(=O)(=O)c1ccc2c(c1)C(=O)c1cc(S(=O)(=O)N(C)CCO)ccc1-2`, the max response was -1.96%.

For the compound `NC(=O)c1cc2ccccc2o/c1=N/NC(=O)c1cccc(F)c1`, the max response is 8.31%.

For the compound `Cc1ccc(NS(=O)(=O)c2cn(C)c(=O)n(C)c2=O)c(C)c1`, the max response was -0.304%.

As for `CCn1c(=O)c([N+](=O)[O-])c(NCc2ccc3c(c2)OCO3)c2ccccc21`, the max response is -2.03%.

For `COc1ccc(OCc2nnc3n2N=C(c2ccccc2)C(CC(=O)O)S3)cc1` (stereo not drawn), the max response was -4.15%.

Consider `Cc1nc(C(=O)NCc2ccccc2)sc1C1(C)CC(c2cccnc2)=NO1` (stereo not drawn), for which the max response was -3.23%.

With `NC(=O)C1CCN(C(=O)/C(=C/c2ccco2)NC(=O)c2ccccc2)CC1`, the max response was -1.45%.

In the case of `CC(CCc1ccccc1)NC(=O)c1ccc(Br)o1` (stereo not drawn), the max response is 5.6%.

As for `O=C(CN1CCN(S(=O)(=O)/C=C/c2ccccc2)CC1)Nc1ccc(N2CCOCC2)cc1`, the max response is -1.05%.

As to `CSc1ccccc1NC(=O)CN(C)CC(=O)Nc1cccc(Br)c1`, the max response was 1.62%.

In the case of `CC1CCCN(CCOCCOc2ccccc2-c2ccccc2)C1` (stereo not drawn), the max response is -1.97%.

As to `CC(=O)Nc1ccc(NC(=O)CSc2nnnn2-c2ccccc2F)cc1`, the max response is 9.54%.

For `Cc1ncn2cc(-c3ccc(Cl)cc3Cl)[nH]c(=O)c12`, the max response is 8.02%.

Consider `O=C(CSCc1ccccc1)N1CCc2ccccc21`, for which the max response is 50.5% (active).

`O=C(Nc1cccnc1Cl)c1cc(-c2ccccc2O)on1`: the max response is 17%.

Turning to `O=S(=O)(c1ccc(Br)cc1)N1CCC(c2nc3ccccc3[nH]2)CC1`, the max response was -3.07%.

Take `CC(C)COC(=O)c1ccc(NC(=O)C2C3C=CC(C3)C2C(=O)O)cc1` (stereo not drawn): the max response was 29% (active).

For `COc1ccc2oc(C(=O)NCc3ccco3)c(C)c2c1`, the max response was 31.4% (active).

Turning to `O=C(Cc1ccccn1)c1ccc(O)cc1O`, the max response is -6.13%.

For the compound `O=C(NCc1cccnc1)c1nc(-c2cccs2)no1`, the max response is 13.1%.

Regarding `CN(C)CCCNC(=O)c1cc(C(=O)Cc2ccc(Cl)cc2)c[nH]1`, the max response was 0.733%.

Consider `O=C(CSc1nc2ccccc2o1)N/N=C/c1ccccc1C(=O)O`, for which the max response was 13.7% (active).

Regarding `Cc1cccc(-n2cnc(C(=O)Nc3cccnc3)c2)n1`, the max response was 25.5% (active).

In the case of `Cc1nc2ccc(NC(=S)N3CCC(C)CC3)cc2nc1C`, the max response was 29.7% (active).

Regarding `COc1ccc(CCNC(=O)c2ccccc2-c2ccccc2C(=O)O)cc1OC`, the max response is -3.5%.

Turning to `Cc1ccc(Nc2c(F)c(F)c(F)c(F)c2C(=O)O)c(C)c1`, the max response was -3.03%.

`CCOC(=O)C1(Cc2ccccc2C)CCCN(C(=O)CCc2c(C)noc2C)C1` (stereo not drawn): the max response was 9.83%.

In the case of `COc1cc(OC)cc(-c2nnc(N(C)C(=O)c3ccncc3)s2)c1`, the max response was -2.59%.

Consider `Cc1ccc(C(=O)c2c(NC(=O)c3ccncc3)sc3c2CCCC3)cc1`, for which the max response is -4.15%.

As to `Cc1cccc(NS(=O)(=O)c2ccc(C)c(C(N)=O)c2)c1`, the max response was -1.67%.

Turning to `COc1ccc(/C=N/Nc2nc3ccccc3c(=O)[nH]2)cc1`, the max response was 43.2% (active).

`O=C(CCC(=O)n1ncc2ccccc21)NCc1ccccc1Cl`: the max response is -1.42%.

Regarding `CCOc1cc(NC(=O)c2ccco2)c(OCC)cc1NC(=O)COc1ccccc1`, the max response was -3.22%.

With `Cc1cc(SCc2c(F)cccc2Cl)nc(=O)[nH]1`, the max response was 6.03%.

Regarding `COc1ccc(CCNC(=O)CCCCCNC(=O)N2CCn3c2nc2ccccc23)cc1OC`, the max response was -1.5%.

With `O=C(Cc1cccs1)Nc1cccc(-c2nc3ccccc3[nH]2)c1`, the max response is 11.5%.

Regarding `Cc1ccc(CCN2CC(C(=O)NCCc3ccccc3)CC2=O)cc1` (stereo not drawn), the max response is 20.4%.

`CCOc1cccc(-n2nnnc2-c2ccc(OC)cc2)c1`: the max response was -3.31%.

Take `O=CN1CCN(C(=O)c2ccc(Br)o2)CC1`: the max response is 1.29%.

`CN1CCN(c2nc(Nc3ccc(O)cc3)nc3ccccc23)CC1`: the max response is -3.27%.

Turning to `Cc1ccc(NS(=O)(=O)c2c(C)[nH]c(=O)[nH]c2=O)cc1C`, the max response is -1.76%.

In the case of `C/C(=N\N=C(N)N)c1ccc(Cl)cc1`, the max response was -3.34%.

With `C[C@@]12C(=O)N(c3cccc(Br)c3)C(=O)N1[C@H](c1ccc(Cl)cc1)[C@@H]1C(=O)N(C3CCCCC3)C(=O)[C@@H]12`, the max response is -2.82%.

`Nc1ccc(C(=O)NCc2ccccc2)cc1`: the max response is -1.11%.

With `O=C(CSc1nnnn1-c1ccc2c(c1)CCC2)Nc1ccc2c(c1)OCCO2`, the max response was 22.4% (active).

`O=C(c1ccc(Cl)c(Cl)c1)N1CCCC1`: the max response is -2.63%.

With `Cc1cccc(OCC(=O)NCC(=O)N/N=C/c2ccc(N(C)C)cc2)c1`, the max response is 1.69%.

With `CC(=O)N1c2ccc(S(=O)(=O)N3CCC(C(=O)NC4CCCC(C)C4C)CC3)cc2CC1C` (stereo not drawn), the max response was 4.81%.

Take `Cc1cc(C)c(C#N)c(Nc2cccc(Br)c2)n1`: the max response was 0.576%.

`Cc1ccc(/C([O-])=C(/C(=S)NCc2ccco2)[n+]2ccccc2)cc1[N+](=O)[O-]`: the max response is -1.29%.

Regarding `N=C1C(c2nc3ccccc3s2)=C(O)CN1NC(=O)c1ccc([N+](=O)[O-])cc1`, the max response was 38.2% (active).

Regarding `Cc1ccc(F)c(NC(=O)CCc2ccccc2)c1`, the max response is 33% (active).

As for `CCOC(=O)c1nc(Nc2ccc(C(=O)OC)cc2)c2ccccc2n1`, the max response was 9.36%.

Take `NC(=O)c1ccc(N2CCOCC2)nc1`: the max response was 3.99%.

`CC(=O)Nc1cccc(-c2cnc3ccccc3n2)c1`: the max response is 34.8% (active).

As to `CC(C)c1cc(NCc2ccccn2)n2c(nc3ccccc32)c1C#N`, the max response was 9.39%.

Regarding `Cc1cccc(NC(=O)NC(=S)NC(=O)c2ccccc2)c1`, the max response is 42.2% (active).

Take `CCOC(=O)c1ccc(-n2c(CCC(=O)O)ccc2-c2ccccc2)cc1`: the max response was -3.35%.

In the case of `Cc1c(NC(=O)c2c([N+](=O)[O-])cnn2C)c(=O)n(-c2ccccc2)n1C`, the max response was -6.14%.

For the compound `CCn1c(=S)sc2c(=O)n(CC(=O)Nc3ccc(OC)cc3)c(C)nc21`, the max response is -0.488%.

As to `O=C(NNC(=O)C(O)c1ccccc1)NC1CCCCC1` (stereo not drawn), the max response was -2.85%.

As for `Cc1cc(-c2nnc(CCC(=O)NC(c3ccccc3)c3ccccc3)o2)no1`, the max response is 25.2% (active).

Take `COc1cc(C2/C(=C(\O)c3ccc4c(c3)CC(C)O4)C(=O)C(=O)N2c2nnc(C)s2)cc(OC)c1OC` (stereo not drawn): the max response is -1.71%.

As for `Cc1cc(C)nc(Nc2n[nH]c(-c3ccccc3N)n2)n1`, the max response was 52% (active).

As to `Cc1[nH]n(C(N)=S)c(=O)c1N=Nc1ccc(Cl)cc1Cl`, the max response is 12.2%.

With `Cc1cccc(-c2nc3c(c(SCC(=O)N4CCOCC4)n2)CCCC3)c1`, the max response was -3.15%.

With `CN(C)C(=O)Cn1c(=O)n(S(=O)(=O)c2ccccc2)c2ccccc21`, the max response is -2.7%.

Consider `O=C(CC1Nc2ccccc2NC1=O)Nc1ccccc1NC(=O)CC1Nc2ccccc2NC1=O` (stereo not drawn), for which the max response was 34.5% (active).

Regarding `Cn1c2c(c(=O)n(C)c1=O)C(c1cccc([N+](=O)[O-])c1)Nc1ccccc1O2` (stereo not drawn), the max response was -1.06%.

As to `CCOc1ccc2nc(N(CCN(C)C)C(=O)c3ccc4ccccc4c3)sc2c1`, the max response is 8.51%.

With `Cc1c2cnn(CC(=O)NCCCN3CC(C)CC(C)C3)c(=O)c2c(C)n1Cc1ccc(Cl)cc1` (stereo not drawn), the max response was -5.34%.

Turning to `O=C(CSc1nc2ccccc2o1)N1CCN(c2ccc(Cl)cc2)CC1`, the max response was 3.68%.

With `COc1ccc2c(c1)C=CC1(O2)N(CCO)c2ccccc2C1(C)C` (stereo not drawn), the max response was 26% (active).

For the compound `NC(=O)COC(=O)/C=C/c1ccc2ccccc2n1`, the max response is 16.4% (active).

For the compound `O=C(CCc1ccccc1)Nc1cccc(-c2nnc(-c3ccco3)o2)c1`, the max response is 1.83%.

For `COc1ccccc1NC(=O)C1CCCN1S(=O)(=O)c1ccc(Cl)cc1` (stereo not drawn), the max response was 0.961%.

On to `NS(=O)(=O)c1cccc(NC(=O)COC(=O)/C=C/c2ccco2)c1`, for which the max response is 0.371%.

In the case of `CCOC(=O)c1ccc(NC(=S)N2CCN(c3ccccn3)CC2)cc1`, the max response was -2.76%.

As for `Cc1ccc2c(c1)C1CN(C)CCC1N2C(=S)Nc1ccc(Cl)cc1Cl` (stereo not drawn), the max response is -1.23%.
